Source: PubChem (National Center for Advancing Translational Sciences (NCATS))
TDP1 block: blocks human tyrosyl-DNA phosphodiesterase 1. recombinant TDP1, AlphaScreen DNA substrate cleavage. Potency, µM (highest dose often 130 µM), for inactives: top-dose activity change, negative = inhibition, most hits filed as inhibitors. AID 485290. hit rate 0.28% among 350,000. Q9NUW8; further: potency means the concentration at half of the fitted maximal effect; on the % scale 0 is the no-effect control and ±100 the full control effect; nearly all actives have a fitted effect of over 40% in size
Target sequence (Q9NUW8 whole entry, looked up): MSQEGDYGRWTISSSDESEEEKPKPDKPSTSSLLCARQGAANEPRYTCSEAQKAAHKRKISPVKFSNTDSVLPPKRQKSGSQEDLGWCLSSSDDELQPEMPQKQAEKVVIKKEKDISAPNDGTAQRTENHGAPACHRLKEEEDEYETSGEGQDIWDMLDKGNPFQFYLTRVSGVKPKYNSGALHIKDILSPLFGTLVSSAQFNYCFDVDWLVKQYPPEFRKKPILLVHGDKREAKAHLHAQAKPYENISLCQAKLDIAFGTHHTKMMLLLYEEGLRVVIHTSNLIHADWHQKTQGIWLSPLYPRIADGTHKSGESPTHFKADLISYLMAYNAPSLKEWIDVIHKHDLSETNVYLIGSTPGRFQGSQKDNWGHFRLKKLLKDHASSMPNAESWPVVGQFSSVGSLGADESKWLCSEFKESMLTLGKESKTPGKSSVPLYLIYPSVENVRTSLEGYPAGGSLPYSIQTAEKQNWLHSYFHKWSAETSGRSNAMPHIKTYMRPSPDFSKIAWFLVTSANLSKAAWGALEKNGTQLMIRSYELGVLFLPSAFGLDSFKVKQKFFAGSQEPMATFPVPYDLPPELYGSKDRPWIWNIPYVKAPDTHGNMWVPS
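Signal: AlphaScreen proximity between streptavidin donor and anti-FITC acceptor beads on intact substrate. Reaction: Tdp1 1 nM, substrate 15 nM final, 5 min RT after 15 min compound preincubation.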
HepG2 tox: kills HepG2 cells in TGF-b inhibitor counter-screen; AID 588856; Potency, µM (top dose mostly 46.1 µM), without a hit: top-dose activity change, negative = cytotoxicity, actives largely listed as cytotoxic; HepG2 CAGA-GFP viability, ATP luminescence, 18 h; hit rate 0.76% among 410,000; further: potency means the concentration at half of the fitted maximal effect
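HepG2 CAGA-GFP cells (1000/well, DMEM with 1% FBS) received compound, then TGF-beta at 500 pg/mL final, and were incubated 18 hours at 37 degrees C. Viability was read by CellTiter-Glo luminescence. Media-only wells were set as complete cell-killing and DMSO as no toxicity.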
IL1B secr inh: inflammasome signaling inhibition, IL-1 beta readout; AID 743279; THP-1 LPS/ATP IL-1B secretion, AlphaLISA, 16 h; active compounds read low; hit rate 4.7% among 360,000; activity change, % at 57.5 µM; in the data active means activity change below about -50%; inconclusive means mostly about -30% to -49%; further: on the % scale 0 is the no-effect control and ±100 the full control effect
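Secreted IL-1B measured by AlphaLISA bead assay after 16 h compound exposure of THP-1 cells; compounds (final up to 57.5 uM) added 1 h before LPS (250 ng/mL) and ATP (1.25 mM) stimulation; lower signal means less secretion.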
TDP1 cell noCPT: qHTS for Inhibitors of human tyrosyl-DNA phosphodiesterase 1 (TDP1): qHTS in cells in absence of CPT | DT40 Tdp1-/- hTDP1 cells, no CPT, ATP luminescence, 48 h | Potency, µM (series often up to 46.2 µM), inactives show at the top dose activity change, negative = growth inhibition, hits mostly inhibitors | hit rate 15% among 420,000 | AID 686978, 2013; further: potency means the concentration at half of the fitted maximal effect; on the % scale 0 is the no-effect control and ±100 the full control effect; nearly all actives have a fitted effect of over 55% in size
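Chicken DT40 Tdp1-/- cells stably complemented with human TDP1 were seeded at 400 cells/well with DMSO in place of 20 nM camptothecin. After compound pinning, cells grew at least 48 hr at 37 °C; viability read by CellTiter-Glo luminescence.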
DT40 TDP1 CPT: growth inhibition of DT40 Tdp1-/-;hTDP1 cells with camptothecin (screen for TDP1 inhibitors); AID 686979; chicken DT40 Tdp1-/-;hTDP1 cells + 20 nM CPT, ATP luminescence, 48 h; Potency, µM (top dose mostly 46.2 µM), for inactives: at the top dose activity change, negative = growth inhibition, hits mostly inhibitors; hit rate 12% among 420,000; further: potency means the concentration at half of the fitted maximal effect; on the % scale 0 is the no-effect control and ±100 the full control effect; nearly all actives have a fitted effect of over 55% in size
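Chicken DT40 Tdp1-/- cells stably complemented with human TDP1 were seeded at 400 cells/well in medium containing 20 nM camptothecin, exposed to pin-transferred compounds, and grown at 37 °C for at least 48 hr. Viability was read as ATP luminescence.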
TGFb SMAD3 inh: inhibitors of TGF-b signaling; hit rate 1.2% among 410,000; Potency, µM (top dose mostly 46.1 µM), for the others: at the highest dose activity, negative = inhibition, most hits filed as inhibitors; HepG2 CAGA-GFP TGF-b/SMAD3 reporter, GFP fluorescence, 18 h; TGF-beta stimulated, 500 pg/mL final; further: potency means the concentration at half of the fitted maximal effect; on the % scale 0 is the no-effect control and ±100 the full control effect; nearly all actives have a fitted effect of over 65% in size
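HEPG2 CAGA-GFP reporter cells (1000/well, DMEM with 1% FBS) received compounds, then recombinant TGF-beta at 500 pg/mL final for 18 hours at 37 degrees C. Per-cell GFP summed per well was normalised to unstimulated and stimulated DMSO controls before curve fitting.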
Starred values were filed as active, the others as inactive; [ ] = remark or other dose. An excerpt weighted towards active compounds, which were near 19% of everything screened. Unless noted, the call rests on the fitted dose curve; in most records, active means well fitted curve in the direction sought with a large enough effect; inconclusive means small, poorly fitted or top-dose-only effect, or another doubt; inactive means no such curve, though single readings can be large; an effect the other way counts as inactive or inconclusive.

Results for C[C@H](CO)N1C[C@H](C)[C@@H](CN(C)Cc2ccc(Cl)c(Cl)c2)OCCCC[C@H](C)Oc2ccc(NC(=O)CCC(F)(F)F)cc2C1=O ?
HepG2 tox: -17.5%; IL1B secr inh: -17.9; TDP1 cell noCPT: 14.6µM*; DT40 TDP1 CPT: 23.1µM*; TGFb SMAD3 inh: inconclusive

What do the screens show for `COc1ccc(C(=O)Nc2nnc(S(=O)(=O)N3CCN(c4ccc(C)cc4)CC3)s2)cc1`?
TDP1 block: -2.6%; HepG2 tox: 3.4%; TDP1 cell noCPT: -27.7%; DT40 TDP1 CPT: 2.8%; TGFb SMAD3 inh: -2.8%

How did C[C@@H]1CN([C@H](C)CO)C(=O)c2cc(NC(=O)Nc3ccc(C(F)(F)F)cc3)ccc2O[C@H]1CN(C)C(=O)Nc1ccc(F)cc1 do in these assays?
HepG2 tox: -0.1%; IL1B secr inh: -61.5*; TDP1 cell noCPT: inconclusive; DT40 TDP1 CPT: inconclusive; TGFb SMAD3 inh: inconclusive

How did CCOc1ccc(S(=O)(=O)N2CCN(c3cc(Cl)ccc3Cl)CC2)c2ccccc12 do in these assays?
TDP1 block: -3.2%; HepG2 tox: -20.5%; TGFb SMAD3 inh: 13.3%

How did O=C(COC(=O)CC1CCCC1)Nc1ccc(Br)cc1F do in these assays?
TDP1 block: -10.9%; HepG2 tox: -18.5%; IL1B secr inh: 5.3; TDP1 cell noCPT: -24.1%; DT40 TDP1 CPT: -1.7%; TGFb SMAD3 inh: 4.4%

What do the screens show for `Cc1ccc(-n2cc(CNCCCN3CCCC3=O)c(-c3ccc(F)cc3)n2)cc1`?
TDP1 block: 6.1%; HepG2 tox: -35.8%; IL1B secr inh: -67.9*; TDP1 cell noCPT: 18.4µM*; DT40 TDP1 CPT: inconclusive; TGFb SMAD3 inh: inconclusive

What do the screens show for `COc1ccc(Cl)cc1NC(=O)CN(C)C(=O)c1sccc1-c1ccccc1`?
TDP1 block: -2.2%; HepG2 tox: -21.3%; IL1B secr inh: 14.0; TDP1 cell noCPT: inconclusive; DT40 TDP1 CPT: inconclusive; TGFb SMAD3 inh: inconclusive

Results for CCCCCC(=O)Nc1nc(C)c(-c2csc(Nc3cc(Cl)ccc3C)n2)s1 ?
TDP1 block: -1.0%; HepG2 tox: -26.0%; IL1B secr inh: 5.8; TDP1 cell noCPT: 18.4µM*; DT40 TDP1 CPT: inconclusive; TGFb SMAD3 inh: 9.8%

Results for Cc1cc(C)n2c(Nc3ccc(C(C)C)cc3)c(-c3ccsc3)nc2n1 ?
TDP1 block: 7.5%; HepG2 tox: -21.4%; TDP1 cell noCPT: inconclusive; DT40 TDP1 CPT: inconclusive; TGFb SMAD3 inh: 3.55µM*

What do the screens show for `O=C1c2ccccc2C(c2nnnn2-c2ccc3c(c2)OCCO3)N1Cc1ccc(F)cc1` (centres undefined)?
IL1B secr inh: 42.0; TDP1 cell noCPT: inconclusive; DT40 TDP1 CPT: inconclusive

What do the screens show for `CCOc1ccccc1NC(=O)C(Cc1ccccc1)NS(=O)(=O)c1ccc2c(c1)oc(=O)n2C` (centres undefined)?
TDP1 block: 0.0%; HepG2 tox: -28.3%; TDP1 cell noCPT: 8.5%; DT40 TDP1 CPT: inconclusive; TGFb SMAD3 inh: -7.3%

How did CCCCc1nc2c(c3c1C[C@H](C)OC3)CN(C(=O)Nc1cccc(C#N)c1)CC2 do in these assays?
TDP1 block: 6.2%[12.3 µM]

Results for CCc1cccc(C)c1NC(=O)COCc1cc(-c2ccc3c(c2)OCO3)on1 ?
TDP1 block: 5.0%; HepG2 tox: -41.9%; TDP1 cell noCPT: inconclusive; DT40 TDP1 CPT: 23.1µM*; TGFb SMAD3 inh: -22.4%

How did Cc1ccc([N+](=O)[O-])cc1NC(=O)Nc1ccc(S(N)(=O)=O)cc1 do in these assays?
TDP1 block: 3.8%; HepG2 tox: -10.3%; IL1B secr inh: -14.7; TDP1 cell noCPT: -20.4%; DT40 TDP1 CPT: 2.6%; TGFb SMAD3 inh: -12.3%

What do the screens show for `CNC(=O)c1ccsc1NC(=O)c1ccc(S(=O)(=O)N2CCCc3ccccc32)cc1`?
TDP1 block: 0.0%; HepG2 tox: -17.3%; IL1B secr inh: -17.8; TDP1 cell noCPT: 20.6µM*; DT40 TDP1 CPT: 20.6µM*; TGFb SMAD3 inh: inconclusive

Results for Cc1c(Cl)ccc2sc(N3CCN(C(=O)C4=COCCO4)CC3)nc12 ?
TDP1 block: 0.2%; HepG2 tox: -15.0%; IL1B secr inh: -60.9*; TDP1 cell noCPT: inconclusive; DT40 TDP1 CPT: inconclusive; TGFb SMAD3 inh: 4.1%

What do the screens show for `CCCCN1C(=O)C(=O)N(CC(=O)Nc2ccc(OC(F)(F)F)cc2)C1=O`?
TDP1 block: -0.6%; HepG2 tox: 2.1%; IL1B secr inh: 33.2; TDP1 cell noCPT: -19.2%; DT40 TDP1 CPT: inconclusive; TGFb SMAD3 inh: -5.1%

How did CCCc1cc(C(=O)Nc2ccc(C(=O)c3ccc(C)cc3)cc2)n(C)n1 do in these assays?
TDP1 block: 1.7%; HepG2 tox: -31.2%; IL1B secr inh: -62.5*; TDP1 cell noCPT: inconclusive; DT40 TDP1 CPT: 14.6µM*; TGFb SMAD3 inh: inconclusive

What do the screens show for `C(=C\c1ccccc1)/CN1CCN(C(c2ccnc3ccccc23)c2nnnn2C2CCCC2)CC1` (centres undefined)?
HepG2 tox: -43.7%; IL1B secr inh: -28.7; TDP1 cell noCPT: 14.6µM*; DT40 TDP1 CPT: inconclusive; TGFb SMAD3 inh: 10µM*

How did CCCCCCCCc1ccc(-c2ccc(C(=O)O)cc2)cc1 do in these assays?
TDP1 block: 14.8%

What do the screens show for `Cc1nc2nc(C)c(NS(=O)(=O)c3ccc(F)cc3)c(=O)n2[nH]1`?
TDP1 block: 0.0%; HepG2 tox: 6.1%; TDP1 cell noCPT: 15.8%; DT40 TDP1 CPT: 8.9%; TGFb SMAD3 inh: 5.9%

What do the screens show for `Cc1ccc(N/C(C(Cl)=C(Cl)Cl)=C(/Cl)[N+](=O)[O-])c(C)c1`?
TDP1 block: 8.9%; HepG2 tox: -15.6%; IL1B secr inh: -18.5; TDP1 cell noCPT: 16.4µM*; DT40 TDP1 CPT: 23.1µM*; TGFb SMAD3 inh: inconclusive

What do the screens show for `CCCSc1ncc(Cl)c(C(=O)Nc2ccc(S(=O)(=O)N(C)c3ccccc3)cc2)n1`?
TDP1 block: 7.4%; HepG2 tox: -12.4%; TDP1 cell noCPT: 20.6µM*; DT40 TDP1 CPT: inconclusive

Results for CCOC(=O)c1ccc(NCc2nc3ccccc3[nH]2)cc1 ?
TDP1 block: -5.3%; HepG2 tox: -22.8%; IL1B secr inh: 12.8; TDP1 cell noCPT: 16.4µM*; DT40 TDP1 CPT: 16.4µM*; TGFb SMAD3 inh: -7.8%

What do the screens show for `N#Cc1cc2ccccc2nc1SCC(=O)Nc1ccc(S(=O)(=O)N2CCCC2)cc1`?
TDP1 block: -2.0%; HepG2 tox: -0.6%; IL1B secr inh: 2.2; TDP1 cell noCPT: 18.4µM*; DT40 TDP1 CPT: 20.6µM*; TGFb SMAD3 inh: 8.7%
